From PubChem BioAssay (NCI)
The panel holds about 83,000 compounds, 20% with a hit somewhere; the sample as a whole holds those more often.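 Negative percent growth values reflect cell death: -40 means 40% of the cells present at the start died, and -100 means all died.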 Values without a mark were called inactive. Active and inactive are the calls of the source. The calls were made as follows: active = growth percent below 10; inactive = the rest.

Each compound was assayed on HL-60(TB) leukemia (assay: NCI-60 one-dose screen, 48 h (100 = growth as untreated, 0 = no growth, -100 = all killed)). Details: 10 µM unless noted.

Row | Structure (SMILES) | growth
1 | c1coc(CNc2c3ccccc3nc3ccccc23)c1 | 93%
2 | Cn1cc(-c2nc(-c3c[nH]c4ncccc34)cs2)c2cccnc21 | 48.1%
3 | COc1cccc(C2C3=C(COC3=O)N(CCO)c3cc4c(cc32)OCCO4)c1 (centres undefined) | -16.1% (active)
4 | COc1cc(-c2nc(C(=O)NCC(=O)O)nn2-c2ccc(Cl)cc2)cc(OC)c1OC | 101%
5 | Cc1cc2nc3c4cccc(O)c4n(CCN(C)C)c3nc2cc1C | 29.2%
6 | CC(C)N(CCCC#N)C(C)C | 102%
7 | CC(=O)OC/C=C(/C)C[P+](c1ccccc1)(c1ccccc1)c1ccccc1 | 44.9%
8 | COc1ccc(CNC(=O)C(O)C(Cc2ccccc2)NC(=O)c2[nH]c3ccccc3c(=O)c2C)cc1OC (centres undefined) | 97.3%
9 | Nc1ccc(CCCCc2ccccc2)c(Cl)c1 | 78.7%
10 | Cc1[nH]c(/C=C/C(=O)c2ccc(C(F)(F)F)c(F)c2)c(C)c1C(=O)NCC(C)C | 98.5%
11 | CN(C)c1ccc(-c2cc(-c3ccc(Nc4nc(Nc5ccccc5)nc(Nc5ccc(Cl)cc5)n4)cc3)nc(N)n2)cc1 | 56.3%
12 | Cc1ccc(NC(=O)NC2CCCCC2)cc1 | 63.1%
13 | Cn1c2ccccc2c2c3[nH][nH]c(=O)c3c3c4ccccc4[nH]c3c21 | 4.77% (active)
14 | CC(=O)c1cccc(N(C)S(=O)(=O)c2ccc(C)cc2)c1 | 88.8%
15 | COc1ccc(C(Cn2ccnc2)Sc2ccc(Cl)c(Cl)c2)cc1 (centres undefined) | 70.7%
16 | COc1cc(C=C2C(=O)NC(=S)NC2=O)cc(CN2CCCC2)c1O | 108%
17 | Cc1cc(N/N=C/c2nc(-c3ccc(Br)cc3)oc2C)c2cc(Br)ccc2n1 | 18.9%
18 | COc1ccc(Cl)cc1Nc1nc(C(F)(F)F)ccc1C(=O)N/N=C/c1cccnc1 | 21.8%
19 | O=C(CCl)N1c2ccccc2Oc2ccc3ccccc3c21 | -0.539% (active)
20 | Nc1c(Cl)cccc1[N+](=O)[O-] | 112%
21 | COc1cc(/C=C2\C(=O)N(c3c(Cl)cccc3Cl)c3ccccc32)cc(OC)c1OCCCCCCn1c2ccccc2c(=O)c2ccccc21 | 106%
22 | c1ccc2c(c1)nc(-n1ccnc1)c1nc3ccccc3n12 | 101%
23 | CC(=O)c1nc2ccccc2n1CCn1cc(CC(N)C(=O)O)c2ccccc21 (centres undefined) | 100%
24 | COc1cccc(C2(C)Nc3ccccc3-c3nc4ccccc4n32)c1 (centres undefined) | 89.1%
